This passage reports outcome results from PubChem BioAssay AID2284163 (EPA ToxCast).

The source made the active and inactive calls. The calls were made as follows: active = hit-call score of the fitted dose curve at least 0.9, where 1 is the maximum; inactive = score below 0.9.

Oxytocin receptor (Homo sapiens), sequence (P30559 whole entry, looked up): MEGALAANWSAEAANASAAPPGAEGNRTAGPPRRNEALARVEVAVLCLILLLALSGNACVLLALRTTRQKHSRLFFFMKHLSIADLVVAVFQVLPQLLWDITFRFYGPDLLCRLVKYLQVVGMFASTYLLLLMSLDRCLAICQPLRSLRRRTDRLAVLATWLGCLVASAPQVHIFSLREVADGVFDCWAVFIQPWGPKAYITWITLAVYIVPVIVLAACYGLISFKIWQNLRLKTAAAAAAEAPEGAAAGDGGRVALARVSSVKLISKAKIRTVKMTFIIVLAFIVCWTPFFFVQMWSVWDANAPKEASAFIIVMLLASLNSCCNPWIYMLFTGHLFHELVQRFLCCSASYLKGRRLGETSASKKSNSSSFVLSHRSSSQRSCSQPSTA

This assay addresses Oxytocin receptor (Homo sapiens) (UniProt P30559). The experiment in a line: ERF_FR_GPCR_hOXTR: Eurofins (ERF) G Protein-Coupled Receptor (GPCR) Radioligand Binding LeadHunter Assay for human Vasopressin / Oxytocin Receptor OT Agonism. The method, then:
ERF_FR_GPCR_hOXTR is a biochemical, single-readout assay that uses extracted gene-proteins in a cell-free assay. Measurements were taken 2 hour after chemical dosing in a 96-well plate. See OT Human Vasopressin / Oxytocin GPCR Binding (Agonist Radioligand) Assay, Cerep.ERF_FR_GPCR_hOXTR is an assay component calculated from the ERF_FR_GPCR_hOXTR assay. It is designed to measure radioligand binding using a type of binding reporter as detected by scintillation counting with radiometry technology.Data from the assay component ERF_FR_GPCR_hOXTR was analyzed at the assay endpoint, ERF_FR_GPCR_hOXTR, in the positive analysis fitting direction relative to DMSO as the negative control and baseline of activity. Using a type of binding reporter, gain-of-signal activity can be used to understand changes in binding as they relate to gene OXTR. To generalize the intended target to other relatable targets, this assay endpoint is annotated to the gpcr intended target family, where the subfamily is vasopressin and oxytocin.
Human cells are incubated for 60 minutes at room temprature with [3H] Oxytocin ligand (0.8 nM) and OXYTOCIN as control inhibitor. Test Sample Requirements: Minimum for 1) Screen: 60 ul of 10 mM stock -OR- 1 mg (pre-weighed) for 10 uM final testing. 2) Dose Response: 90 ul of 10 mM stock -OR- 1 mg (pre-weighed) for a top concentration at 10 uM.
On to `CCCCC[C@H](O)CC(=O)CCc1ccc(O)c(OC)c1`, for which the compound was classed as inactive.
